Assay outcomes from PubChem BioAssay.
cardiac RTF act – cardiac RTF calcium sensitivity activators, primary screen, biochemical, IANBD-TnC fluorescence, EC20 calcium; Troponin I, cardiac muscle (Homo sapiens) + Troponin T, cardiac muscle (Homo sapiens) + …; IANBD-labeled TnC RTF fluorescence at EC20 calcium; 0% EC20 calcium, 100% full calcium; activation, % at 7.2 µM; 0.24% of 340,000 active; AID 493008, 2010;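 active = activation above the mean over all tested compounds plus 3 SD, cut at about 30% in these data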;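 also: rise in fluorescence read as greater calcium sensitivity of cardiac thin filaments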
Cardiac RTF inh – cardiac RTF calcium sensitivity inhibitors, primary screen, biochemical, IANBD-TnC fluorescence, EC70 calcium; Troponin I, cardiac muscle (Homo sapiens) + Troponin T, cardiac muscle (Homo sapiens) + …; IANBD-labeled cardiac RTF, Ca2+ fluorescence; inhibition, % at 7.15 µM; 0.12% of 340,000 active;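 active = inhibition above the mean inhibition of all tested compounds plus 3 SD, cut at about 17% in these data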;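 also: assay run at fixed EC70 calcium of 1.6 mM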
TMEM16A inh – TMEM16A chloride channel inhibitors, primary screen, cell-based, HTS | Anoctamin-1 (Mus musculus), Q8BHY3 | HEK293 TMEM16A/YFP iodide influx fluorescence, ionomycin | normalized B-score (activity score, 25-100; higher = stronger inhibition) at 10 µM | 1.2% of 310,000 active | AID 588511, 2011;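 active = ratio plate-corrected score three or more library SD toward inhibition, starting fluorescence score within five deviations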;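 also: score derived from kinetic fluorescence span divided by baseline fluorescence per well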
ANO1 activ – TMEM16A chloride channel activators or potentiators, primary screen, cell-based, HTS | Anoctamin-1 (Mus musculus), Q8BHY3 | HEK293 TMEM16A/YFP-H148Q/I152L, iodide quench fluorescence; stronger effect = lower value | B-score at 10 µM | 0.3% of 340,000 active;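 active = fluorescence-ratio B-score plate-corrected deviation score at least 3 library SD below zero, with starting fluorescence score within 5 deviations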;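 also: channel opened by trigger with iodide after compound preincubation; score built on the fluorescence ratio of max minus min over baseline; more negative score means more quench and so TMEM16A activation or potentiation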
CRFR2-BP antag – antagonists of CRF-BP/CRF-R2 complex, primary screen, cell-based, HEK293, calcium dye fluorescence, uHTS; CRF-induced calcium fluorescence; inhibition, % at 11.8 µM; 0.59% of 350,000 active;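 active = inhibition of the ligand-induced calcium signal above about 50% at the single tested concentration, limit read from the data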
CRFR2-BP ag – agonists of CRF-BP/CRF-R2 complex, primary screen, cell-based, HEK293, calcium dye fluorescence, uHTS; AID 588473, 2011; activation, % at 13.2 µM; CRF-binding protein / CRF receptor 2 complex (human); calcium dye fluorescence (FLIPR); percent of saturating CRF peptide response; 0.46% of 350,000 active;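 active = activation of at least 50%, plus an integration ratio under a set limit after plate pattern correction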;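 also: plate controls were neutral control wells without compound for no effect and CRF at EC100 for full effect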
Numbers without * were called inactive; i = inactive; · = no result given. Rows were chosen to be rich in hits. Some 2.4% of all compounds tested hit in one or more screens of this group.

SMILES	cardiac RTF act	Cardiac RTF inh	TMEM16A inh	ANO1 activ	CRFR2-BP antag	CRFR2-BP ag
O=C(Nc1ccccc1C(=O)N1CCOCC1)c1ccncc1	-2.6	-5.6	i	i	102.0*	-5.5
N#Cc1cccc(OC(=O)C2CCN(C(=O)c3ccc(F)cc3)CC2)c1	·	·	·	·	-10.2	-0.8
COC(=O)C1C2CC3c4[nH]c5cc(OC)ccc5c4CCN3CC2CC(OC(=O)CC(C)=O)C1OC (configuration not stated)	45.9*	-76.3	·	i	-22.1	14.7
CCN(CC)CCCn1c2c(c(SCC(=O)Nc3ccc4c(c3)OCO4)nc1=O)CCC2	-5.3	-7.3	i	i	9.2	-0.7
Cc1[nH]n(C(N)=S)c(=O)c1N=Nc1cc(-c2ccc(Br)cc2)[nH]n1	·	·	i	i	79.9*	1.4
COc1ccc(C(=O)NC(=S)NNC(=O)c2cccc(C)c2)cc1	·	·	25*	i	0.4	131.3*
CCC(Sc1nc2cc(OC)c(OC)cc2c(=O)n1Cc1ccc(OC)cc1)C(=O)NCCOC (configuration not stated)	2.9	4.4	i	i	8.8	-2.0
O=C1Cc2ccccc2Sc2ccc(O)cc21	3.4	-5.2	i	i	-57.3	92.2*
CC(C)N1CC(C(=O)Nc2ccc(Br)c(Cl)c2)CC1=O (configuration not stated)	3.3	-5.2	i	i	60.3*	0.3
O=C(NC(=S)NNC(=O)[C@H]1C[C@@H]1c1ccccc1)c1cccc(F)c1	-1.0	-5.7	100*	i	-5.6	32.1
CCOc1ccc(NC(=O)COC(=O)CN2CCCCCC2=O)cc1	2.8	-4.0	·	i	0.6	-4.0
Cc1ccc(C(=O)OC(C)CN2CCN(C)CC2)cc1 (configuration not stated)	1.4	0.5	i	i	12.9	0.6
Cc1nc2ccc(Cl)cc2nc1C	9.7	0.9	i	i	11.3	-1.4
CCc1ccc2c(COC(=O)c3n[nH]c4ccccc34)cc(=O)oc2c1	5.4	-8.7	100*	i	-21.9	4.7
CCCCn1nc(-c2ccccc2)c2nc3ccccc3nc21	·	·	i	·	·	·
CC(Sc1nnnn1-c1ccccc1)C(=O)Nc1ccccc1-c1ccccc1 (configuration not stated)	3.0	2.7	i	i	54.5*	-0.2
Cc1ccc(N2CCN(S(=O)(=O)c3ccc(F)c(C)c3)CC2)c(C)c1	-1.0	-5.7	i	-11.4*	9.6	-0.9
O=C(/C=C/c1ccc(O)c(O)c1)OCCc1ccccc1	-3.1	2.9	100*	i	-15.0	-1.2
COc1ccc(/C(C)=N/NC(=O)Cc2ccc(Cl)cc2)cc1	8.0	0.3	i	i	1.2	-2.2
O=C(NCCNC(=O)c1ccccn1)c1ccc(-c2ccccc2)cc1	-7.0	-3.4	i	i	-7.7	-0.4
COc1ccc(OC)c(NC(=O)CSc2nc3[nH]c(=O)[nH]c(=O)c3s2)c1	1.0	1.1	·	i	10.6	0.6
Clc1ccc(-n2cc(COCc3ccccc3)nn2)cc1	1.5	13.1	i	i	63.3*	-4.0
Cc1cccc(N2C(=O)C3C4C=CC(C5CC45)C3C2=O)n1 (configuration not stated)	0.5	-7.7	i	i	-1.2	3.3
CC(C)(O)c1cc2ccc(C#Cc3ccsc3)cc2c(=O)o1	-7.0	-3.0	·	i	3.8	1.0
CCn1nc(C)cc1-c1nnc(Sc2ncc([N+](=O)[O-])s2)n1C	-4.2	-5.4	i	-9.8*	96.8*	-1.2
SMILES	cardiac RTF act	Cardiac RTF inh	TMEM16A inh	ANO1 activ	CRFR2-BP antag	CRFR2-BP ag
CC(C)C(NS(=O)(=O)c1ccc2c(c1)oc(=O)n2C)C(=O)N1CCN(C2CCCCC2)CC1 (configuration not stated)	5.0	-4.0	i	i	57.7*	1.0
CC(C)CNc1ncnc2[nH]ncc12	1.6	-3.6	·	i	8.9	2.7
COc1ccc(C(=O)NC2CC(C)(C)Cc3occc32)cc1 (configuration not stated)	-2.0	-1.8	i	i	22.2	0.0
S=C(NCc1ccc(Cl)c(Cl)c1)Nc1ccc2c(c1)OCO2	-2.3	-41.0	i	i	69.2*	-0.2
CCOC(=O)Cc1nn(Cc2nc(-c3ccc(C#N)cc3)cs2)c(=O)c2ccccc12	12.1	-1.3	25*	i	30.4	3.3
O=C(CSc1nccn1-c1ccc(F)cc1)NCc1ccc2c(c1)OCO2	-1.0	-1.0	i	i	10.0	-2.5
O=C(NN=Cc1ccccc1C(=O)O)C(=O)NN=Cc1ccccc1C(=O)O	-2.0	-8.1	·	i	6.0	-0.4
O=C1/C(=C/c2ccc(Br)cc2)Oc2cc(O)ccc21	20.2	-31.5	100*	i	-13.9	49.0
O=C(CN1C(=O)NC2(CCc3ccccc32)C1=O)c1c[nH]c2ccccc12 (configuration not stated)	-0.1	6.8	i	i	-5.3	0.4
O=C(O)[C@H](Cc1ccccc1)Nc1ccc([N+](=O)[O-])cn1	-4.2	-0.6	i	i	-6.9	0.6
O=C(COc1ccccc1)Nc1c2c(nn1-c1ccccc1)CS(=O)C2 (configuration not stated)	-6.2	6.8	i	i	-3.5	0.2
Cc1cc(-c2ccc(C)c(S(=O)(=O)N3CCN(C(=O)c4ccco4)CC3)c2)on1	1.7	-0.8	i	i	-4.2	-1.0
N#CC(C(=O)NCCc1ccccc1)c1nc2ccccc2nc1N1CCCCC1 (configuration not stated)	0.2	-12.2	100*	i	-14.1	18.8
COc1ccc(CCn2c(C(C)C)nc3c(c(=O)c4ccccc4n3C)c2=O)cc1	2.3	-12.5	i	i	49.8	114.8*
O=S(=O)(c1ccc(OC(F)(F)F)cc1)N1CCC(O)(c2cccc(C(F)(F)F)c2)CC1	1.4	-5.5	25*	i	-36.4	14.5
COc1ccc(NC(=S)N2CCC(N(C)CCN3CCOCC3)CC2)cc1Cl	0.6	-14.5	i	i	51.6*	-7.6
Nc1cnccc1C(=O)O	38.7*	-49.4	i	i	-19.4	24.2
